Source: the supplement of paper PMC10849652
About 7,900 targets were measured; listed, in parts, are those with a hit and a random draw of the rest. About 0.6% of all pairs of compound and target were hits.

Legend:
Assay in all cases: log2 fold change, soluble protein after heating vs DMSO (PISA); higher = thermal stabilisation; K562 cells, 10 uM, 30 min; active = over 0.2 and 3.5 SD of the protein, either way, in both replicates (recomputed)
[1] = compound: CC[C@@H]1C(=O)N(C)c2cnc(Nc3ccc(C(=O)NC4CCN(C)CC4)cc3OC)nc2N1C1CCCC1
Method in brief: (§1)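 Soluble protein was defined as the supernatant after 21,000xg for 90 min. It came from K562 cells at 2×10^6 cells/mL given 10 μM compound for 30 min, heated in aliquots for 3 min across 48°C-58°C, pooled, and extracted in PBS with 0.5% NP-40 at 4°C, and was quantified by TMTpro 16plex LC-MS/MS with equalised channel sums. Thermal stability against control samples, from duplicates, is reported as log2 fold change.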

[2] = compound: CC[C@@H]1C(=O)N(C)c2cnc(Nc3ccc(C(=O)N[C@H]4CC[C@H](N5CCN(CC6CC6)CC5)CC4)cc3OC)nc2N1C(C)C [volasertib]
Method in brief: as §1

[3] = compound: CC[C@H](C)N1C=C(C2=C(C=C(C=C21)C3=CN=C(C=C3)N4CCNCC4)C(=O)NCC5=C(C=C(NC5=O)C)C)C
Method in brief: as §1

[4] = compound: CC[C@H](C)[C@@H](C(=O)N[C@@H]([C@@H](C)O)C(=O)N[C@@H](CC(C)C)C(=O)[C@]1(CO1)C)NC(=O)[C@H]([C@@H](C)CC)N(C)C(=O)C [epoxomicin]
Method in brief: as §1

[5] = compound: CCn1c(C(=O)N(C2CC2)C2CC2)cc2c3c(ncn3C)c(Nc3cc(C)n(C)n3)nc21
Method in brief: as §1

[6] = compound: CCn1cc(-c2ccnc3[nH]c(-c4cccc(CN(C)C)c4)cc23)c(-c2ccc(NC(=O)N(C)C)cc2)n1
Method in brief: as §1

[7] = compound: CN(C)CC(=O)Nc1ccc2[nH]c(=O)c3ccccc3c2c1
Method in brief: as §1

[8] = compound: CN(CCOC1=CC=C(C=C1)C[C@H]2C(=O)NC(=O)S2)C3=CC=CC=N3 (racemic) [rosiglitazone]
Method in brief: as §1

[9] = compound: CN1C2=C(C3=C1C(=O)N(N=C3)CC4=CC(=CC=C4)N)SC(=C2)S(=O)C
Method in brief: as §1

[10] = compound: CN1CCC(CNc2ccc3ncc(-c4cccc(OC(F)(F)F)c4)n3n2)CC1
Method in brief: as §1

[11] = compound: CN1CCN(CCOc2cc(OC3CCOCC3)c3c(Nc4c(Cl)ccc5c4OCO5)ncnc3c2)CC1 [saracatinib]
Method in brief: as §1

[12] = compound: CN1CCN(c2nc(C3=C(c4c[nH]c5ccccc45)C(=O)NC3=O)c3ccccc3n2)CC1 [sotrastaurin]
Method in brief: as §1

[13] = compound: CN1CC[C@H](c2c(O)cc(O)c3c(=O)cc(-c4ccccc4Cl)oc23)[C@H](O)C1 [alvocidib]
Method in brief: as §1

[14] = compound: CN1CCc2c(c3ccccc3n2Cc2ccc(C(=O)NO)cc2)C1 [Tubastatin A]
Method in brief: as §1

[15] = compound: CNC(=O)C1=CC=CC=C1NC2=NC(=NC=C2Cl)NC3=C(C=C(C=C3)N4CCOCC4)OC
Method in brief: as §1

[16] = compound: CNC(=O)c1ccc(Nc2ncc(C(F)(F)F)c(NCc3nccnc3N(C)S(C)(=O)=O)n2)cc1 [defactinib]
Method in brief: as §1

[17] = compound: CNCc1ccc(-c2[nH]c3cc(F)cc4c3c2CCNC4=O)cc1 [rucaparib]
Method in brief: as §1

[18] = compound: CNc1nc(-c2ccc3c(N)n[nH]c3c2)cc(N2C[C@@H](C(=O)NC3CCCCC3)CC[C@H]2C)n1
Method in brief: as §1

[19] = compound: COC(=O)N[C@@H](C)CNc1nccc(-c2cn(C(C)C)nc2-c2cc(Cl)cc(NS(C)(=O)=O)c2F)n1 [encorafenib]
Method in brief: as §1

[20] = compound: COC(=O)[C@H](CCSC)NC(=O)C1=C(C=C(C=C1)NC[C@H](CS)N)C2=CC=CC=C2
Method in brief: as §1

Measured: log2 fold change

MINK1 (UniProt Q8N4C8)
inactive: [1] -0.01 | [2] -0.149 | [3] 0.056 | [4] -0.009 | [5] -0.011 | [6] -0.069 | [7] -0.035 | [8] 0.011 | [9] -0.004 | [10] -0.137 | [11] -0.052 | [12] -0.009 | [13] -0.027 | [14] -0.015 | [15] -0.007 | [16] -0.069 | [17] -0.033 | [18] -0.029 | [19] 0.044 | [20] 0.012

NCAPH (UniProt Q15003)
UniProt Q15003, sequence (Q15003 whole entry, looked up): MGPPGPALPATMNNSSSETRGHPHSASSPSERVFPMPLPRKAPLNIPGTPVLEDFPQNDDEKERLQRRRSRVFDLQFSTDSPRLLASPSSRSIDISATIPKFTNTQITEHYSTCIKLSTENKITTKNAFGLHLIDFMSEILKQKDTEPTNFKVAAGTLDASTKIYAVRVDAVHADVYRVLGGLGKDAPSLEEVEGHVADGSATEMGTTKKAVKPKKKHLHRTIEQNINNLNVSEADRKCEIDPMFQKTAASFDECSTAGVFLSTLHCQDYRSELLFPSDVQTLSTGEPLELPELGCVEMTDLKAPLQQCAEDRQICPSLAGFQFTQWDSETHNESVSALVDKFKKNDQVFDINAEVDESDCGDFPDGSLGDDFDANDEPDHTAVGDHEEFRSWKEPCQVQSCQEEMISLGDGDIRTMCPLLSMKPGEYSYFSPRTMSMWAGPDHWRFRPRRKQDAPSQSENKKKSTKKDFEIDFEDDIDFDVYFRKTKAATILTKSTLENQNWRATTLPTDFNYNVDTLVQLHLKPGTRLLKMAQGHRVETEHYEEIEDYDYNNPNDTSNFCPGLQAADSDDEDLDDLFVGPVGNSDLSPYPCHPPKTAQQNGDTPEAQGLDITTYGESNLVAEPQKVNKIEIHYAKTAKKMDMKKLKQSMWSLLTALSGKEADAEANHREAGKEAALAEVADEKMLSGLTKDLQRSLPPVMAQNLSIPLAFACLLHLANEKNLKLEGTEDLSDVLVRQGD
inactive: [1] -0.126 | [3] 0.051 | [4] 0.011 | [5] -0.054 | [6] 0.052 | [7] 0.043 | [8] 0.024 | [9] -0.021 | [10] -0.116 | [11] 0.001 | [12] -0.15 | [13] -0.016 | [14] 0.04 | [15] 0.024 | [16] -0.119 | [17] 0.074 | [18] 0.009 | [19] 0.057 | [20] -0.039
active: [2] -0.353

MSH2 (UniProt P43246)
inactive: [1] -0.103 | [2] -0.173 | [3] 0.039 | [4] 0.066 | [5] -0.034 | [6] 0.036 | [7] 0.059 | [8] 0.046 | [9] -0.019 | [10] -0.067 | [11] -0.006 | [12] -0.072 | [13] -0.111 | [14] 0.041 | [15] 0.065 | [16] -0.153 | [17] -0.06 | [18] 0.031 | [19] 0.062 | [20] -0.037

MON1B (UniProt Q7L1V2)
UniProt Q7L1V2, sequence (Q7L1V2 whole entry, looked up): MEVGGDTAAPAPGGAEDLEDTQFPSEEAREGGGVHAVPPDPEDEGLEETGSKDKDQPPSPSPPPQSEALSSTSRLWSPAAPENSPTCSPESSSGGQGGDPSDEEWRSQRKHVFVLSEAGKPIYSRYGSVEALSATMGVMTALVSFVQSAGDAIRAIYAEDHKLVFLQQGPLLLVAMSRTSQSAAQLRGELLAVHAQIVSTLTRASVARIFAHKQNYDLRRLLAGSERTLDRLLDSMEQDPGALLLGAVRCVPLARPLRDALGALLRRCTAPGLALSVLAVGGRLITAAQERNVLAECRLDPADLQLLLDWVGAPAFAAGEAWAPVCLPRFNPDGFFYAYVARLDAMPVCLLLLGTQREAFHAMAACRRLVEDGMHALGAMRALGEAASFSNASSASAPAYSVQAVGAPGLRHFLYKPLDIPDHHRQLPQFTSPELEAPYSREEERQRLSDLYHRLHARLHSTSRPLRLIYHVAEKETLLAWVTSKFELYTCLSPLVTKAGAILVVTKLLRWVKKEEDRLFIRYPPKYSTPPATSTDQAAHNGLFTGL
inactive: [1] -0.002 | [2] -0.183 | [3] -0.021 | [4] -0.028 | [5] -0.025 | [6] 0.013 | [7] -0.024 | [8] 0.016 | [9] -0.011 | [11] 0.005 | [12] -0.028 | [13] -0.057 | [14] 0.048 | [15] -0.011 | [16] 0.016 | [17] -0.015 | [18] -0.036 | [19] 0.037 | [20] -0.013
active: [10] -0.377

NSUN2 (UniProt Q08J23)
active: [13] -0.328 | [16] -0.281
inactive: [1] -0.182 | [2] -0.286 | [3] 0.051 | [4] -0.044 | [5] 0.017 | [6] -0.044 | [7] 0.009 | [8] 0.029 | [9] 0.025 | [10] -0.131 | [11] 0.008 | [12] -0.243 | [14] -0.008 | [15] -0.081 | [17] -0.021 | [18] -0.083 | [19] 0.004 | [20] 0.009

MKNK1 (UniProt Q9BUB5)
inactive: [1] -0.148 | [2] -0.183 | [3] -0.025 | [4] 0.018 | [5] -0.023 | [6] -0.101 | [7] 0.009 | [8] 0.036 | [9] -0.095 | [10] -0.006 | [11] 0.049 | [12] -0.088 | [13] -0.06 | [14] 0.037 | [15] 0.038 | [16] -0.102 | [17] 0.099 | [18] 0.051 | [19] 0.018 | [20] -0.053

MSH3 (UniProt P20585)
inactive: [1] -0.032 | [2] -0.179 | [3] -0.003 | [4] 0.062 | [5] -0.072 | [6] -0.019 | [7] -0.028 | [8] 0.019 | [9] -0.008 | [10] 0.047 | [11] -0.013 | [12] -0.003 | [13] -0.015 | [14] 0.045 | [15] -0.026 | [16] 0.015 | [17] 0.031 | [18] -0.011 | [19] 0.069 | [20] -0.02

NMRAL1 (UniProt Q9HBL8)
UniProt Q9HBL8, sequence (Q9HBL8 whole entry, looked up): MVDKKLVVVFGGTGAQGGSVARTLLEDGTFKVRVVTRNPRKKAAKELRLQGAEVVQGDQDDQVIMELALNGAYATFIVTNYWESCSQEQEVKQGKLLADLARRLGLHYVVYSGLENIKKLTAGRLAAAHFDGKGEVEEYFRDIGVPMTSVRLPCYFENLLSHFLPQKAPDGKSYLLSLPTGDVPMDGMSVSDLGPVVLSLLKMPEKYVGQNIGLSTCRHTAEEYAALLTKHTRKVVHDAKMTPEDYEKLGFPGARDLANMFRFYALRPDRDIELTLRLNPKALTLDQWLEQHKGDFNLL
active: [17] 0.84
inactive: [1] 0.27 | [2] 0.294 | [3] 0.105 | [4] 0.035 | [5] 0.01 | [6] 0.055 | [7] 0.122 | [8] 0.011 | [9] 0.059 | [10] 0.526 | [11] 0.115 | [12] 0.028 | [13] 0.001 | [14] 0.14 | [15] 0.061 | [16] 0.122 | [18] 0.018 | [19] -0.14 | [20] -0.154

NOP2 isoform 4 (UniProt P46087)
inactive: [1] 0.196 | [2] 0.348 | [3] -0.03 | [4] -0.328 | [5] -0.098 | [6] 0.364 | [7] -0.346 | [8] -0.056 | [9] 0.546 | [10] 0.494 | [11] -0.09 | [12] -0.007 | [13] 0.574 | [14] 0.079 | [15] 0.064 | [17] 0.673 | [18] 0.115 | [19] 0.238 | [20] -0.024
active: [16] 1.26

MRPS9 (UniProt P82933)
inactive: [1] 0.094 | [2] 0.109 | [3] 0.076 | [4] -0.009 | [5] -0.082 | [6] 0.027 | [7] -0.004 | [8] 0.012 | [9] 0.071 | [10] 0.001 | [11] -0.064 | [12] -0.072 | [13] 0.043 | [14] 0.04 | [15] 0.013 | [16] 0.056 | [17] 0.087 | [18] 0.136 | [19] 0.05 | [20] -0.081

MYH10 isoform 3 (UniProt P35580)
inactive: [1] -0.082 | [3] 0.026 | [4] 0.094 | [5] -0.025 | [6] -0.036 | [7] 0.024 | [8] 0.022 | [9] -0.064 | [10] -0.077 | [11] 0.019 | [12] -0.058 | [13] -0.034 | [14] 0.002 | [15] 0.024 | [16] -0.039 | [17] -0.056 | [18] -0.005 | [19] 0.017 | [20] -0.023
active: [2] -0.216

NARS2 (UniProt Q96I59)
UniProt Q96I59, sequence (Q96I59 whole entry, looked up): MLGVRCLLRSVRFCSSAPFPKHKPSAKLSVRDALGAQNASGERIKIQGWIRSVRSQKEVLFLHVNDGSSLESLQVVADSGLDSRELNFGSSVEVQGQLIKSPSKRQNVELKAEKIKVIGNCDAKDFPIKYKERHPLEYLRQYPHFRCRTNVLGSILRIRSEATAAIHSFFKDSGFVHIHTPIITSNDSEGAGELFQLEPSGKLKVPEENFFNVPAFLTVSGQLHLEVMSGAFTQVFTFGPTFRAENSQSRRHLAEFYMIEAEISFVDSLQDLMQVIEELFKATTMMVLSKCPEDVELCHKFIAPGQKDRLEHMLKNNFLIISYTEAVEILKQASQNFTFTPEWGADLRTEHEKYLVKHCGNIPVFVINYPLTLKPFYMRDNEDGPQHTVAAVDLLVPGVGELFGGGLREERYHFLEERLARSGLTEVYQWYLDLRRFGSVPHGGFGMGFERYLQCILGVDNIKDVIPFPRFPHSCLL
inactive: [1] -0.021 | [2] -0.043 | [3] 0.045 | [4] 0.048 | [5] 0.034 | [6] -0.055 | [7] 0.001 | [8] 0.026 | [9] -0.034 | [10] -0.182 | [11] -0.004 | [12] 0.03 | [13] -0.039 | [14] -0.127 | [15] -0.056 | [16] 0.001 | [17] -0.021 | [18] -0.006 | [19] 0.008 | [20] -0.008

NASP (UniProt P49321)
UniProt P49321, sequence (P49321 whole entry, looked up): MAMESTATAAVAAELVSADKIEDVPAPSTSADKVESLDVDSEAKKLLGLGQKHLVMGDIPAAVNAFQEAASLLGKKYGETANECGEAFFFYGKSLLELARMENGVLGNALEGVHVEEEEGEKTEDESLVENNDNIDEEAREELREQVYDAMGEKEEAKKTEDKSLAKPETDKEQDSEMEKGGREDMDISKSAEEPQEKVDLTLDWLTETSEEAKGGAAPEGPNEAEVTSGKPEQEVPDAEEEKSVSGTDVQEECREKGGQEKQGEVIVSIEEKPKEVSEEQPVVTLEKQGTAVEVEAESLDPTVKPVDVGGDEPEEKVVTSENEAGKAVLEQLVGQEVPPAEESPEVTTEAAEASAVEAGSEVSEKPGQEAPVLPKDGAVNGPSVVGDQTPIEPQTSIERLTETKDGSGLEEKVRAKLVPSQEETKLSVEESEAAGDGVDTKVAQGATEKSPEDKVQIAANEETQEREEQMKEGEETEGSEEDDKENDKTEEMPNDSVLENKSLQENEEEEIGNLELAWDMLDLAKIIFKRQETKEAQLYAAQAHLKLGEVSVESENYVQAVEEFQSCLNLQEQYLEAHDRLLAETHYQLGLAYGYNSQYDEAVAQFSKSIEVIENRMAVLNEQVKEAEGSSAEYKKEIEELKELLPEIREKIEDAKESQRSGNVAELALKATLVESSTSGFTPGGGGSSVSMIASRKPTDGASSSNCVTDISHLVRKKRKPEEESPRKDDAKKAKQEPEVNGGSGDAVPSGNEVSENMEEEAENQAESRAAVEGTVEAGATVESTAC
active: [2] -0.277
inactive: [1] -0.118 | [3] 0.049 | [4] 0.046 | [5] 0.035 | [6] -0.03 | [7] 0.004 | [8] 0.029 | [9] -0.061 | [10] -0.051 | [11] 0 | [12] -0.045 | [13] -0.08 | [14] 0.012 | [15] 0.073 | [16] -0.085 | [17] -0.11 | [18] -0.041 | [19] 0.001 | [20] -0.004

MRPS6 (UniProt P82932)
inactive: [1] -0.015 | [2] -0.045 | [3] 0.03 | [4] -0.012 | [5] -0.06 | [6] -0.067 | [7] 0.09 | [8] 0.072 | [9] -0.021 | [10] 0.027 | [11] -0.197 | [12] -0.058 | [13] -0.036 | [14] 0.011 | [15] -0.003 | [16] -0.023 | [17] 0.056 | [18] 0.092 | [19] 0.016 | [20] -0.126

NUP210 (UniProt Q8TEM1)
UniProt Q8TEM1, sequence (Q8TEM1 whole entry, looked up): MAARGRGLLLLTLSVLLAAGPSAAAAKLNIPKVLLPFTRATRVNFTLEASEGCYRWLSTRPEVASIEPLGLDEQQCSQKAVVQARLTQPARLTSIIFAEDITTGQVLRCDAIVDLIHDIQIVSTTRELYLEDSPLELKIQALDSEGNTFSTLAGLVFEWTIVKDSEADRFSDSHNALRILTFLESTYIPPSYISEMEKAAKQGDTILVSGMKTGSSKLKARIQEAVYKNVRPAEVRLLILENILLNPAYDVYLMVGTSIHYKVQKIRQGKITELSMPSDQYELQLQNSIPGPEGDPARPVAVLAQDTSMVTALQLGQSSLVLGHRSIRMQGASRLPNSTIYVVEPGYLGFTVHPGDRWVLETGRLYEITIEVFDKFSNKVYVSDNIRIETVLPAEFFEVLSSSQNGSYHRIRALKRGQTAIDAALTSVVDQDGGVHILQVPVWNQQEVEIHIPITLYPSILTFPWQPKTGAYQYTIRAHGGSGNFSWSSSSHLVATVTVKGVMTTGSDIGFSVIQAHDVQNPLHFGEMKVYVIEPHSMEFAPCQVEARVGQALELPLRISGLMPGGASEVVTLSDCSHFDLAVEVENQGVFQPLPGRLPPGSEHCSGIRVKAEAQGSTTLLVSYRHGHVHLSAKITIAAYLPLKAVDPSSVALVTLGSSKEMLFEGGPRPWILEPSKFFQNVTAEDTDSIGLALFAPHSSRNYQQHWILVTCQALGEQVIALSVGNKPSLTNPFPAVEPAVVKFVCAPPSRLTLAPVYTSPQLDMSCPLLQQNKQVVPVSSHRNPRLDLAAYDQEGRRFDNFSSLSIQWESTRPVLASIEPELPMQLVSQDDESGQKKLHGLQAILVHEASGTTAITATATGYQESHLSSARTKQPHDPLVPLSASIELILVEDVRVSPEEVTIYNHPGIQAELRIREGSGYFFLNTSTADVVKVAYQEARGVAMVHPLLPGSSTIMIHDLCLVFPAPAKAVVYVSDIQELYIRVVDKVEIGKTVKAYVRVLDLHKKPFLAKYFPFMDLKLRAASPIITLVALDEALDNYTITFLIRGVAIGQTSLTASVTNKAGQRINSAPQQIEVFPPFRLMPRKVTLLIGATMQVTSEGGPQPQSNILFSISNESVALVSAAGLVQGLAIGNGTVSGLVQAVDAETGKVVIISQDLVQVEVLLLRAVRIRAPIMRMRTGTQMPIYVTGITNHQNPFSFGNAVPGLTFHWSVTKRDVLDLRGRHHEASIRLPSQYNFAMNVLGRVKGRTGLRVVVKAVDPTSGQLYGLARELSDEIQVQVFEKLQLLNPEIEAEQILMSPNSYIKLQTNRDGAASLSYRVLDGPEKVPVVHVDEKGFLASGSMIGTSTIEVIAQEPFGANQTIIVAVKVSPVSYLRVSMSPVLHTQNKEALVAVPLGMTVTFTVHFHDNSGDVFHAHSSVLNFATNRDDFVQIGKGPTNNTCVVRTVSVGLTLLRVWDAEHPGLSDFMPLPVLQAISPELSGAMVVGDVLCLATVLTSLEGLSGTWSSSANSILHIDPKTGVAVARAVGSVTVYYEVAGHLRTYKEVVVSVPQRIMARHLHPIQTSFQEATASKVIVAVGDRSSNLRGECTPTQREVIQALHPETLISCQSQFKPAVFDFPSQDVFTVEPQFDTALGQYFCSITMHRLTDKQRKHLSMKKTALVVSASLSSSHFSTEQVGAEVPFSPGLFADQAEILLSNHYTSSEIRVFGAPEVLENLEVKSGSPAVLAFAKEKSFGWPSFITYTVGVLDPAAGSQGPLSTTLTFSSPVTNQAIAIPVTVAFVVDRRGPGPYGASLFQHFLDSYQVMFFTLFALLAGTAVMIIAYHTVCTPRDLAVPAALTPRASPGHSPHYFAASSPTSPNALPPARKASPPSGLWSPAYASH
active: [10] -0.348
inactive: [1] -0.001 | [2] -0.12 | [3] 0 | [4] 0.03 | [5] 0.002 | [6] -0.053 | [7] 0.03 | [8] 0.03 | [9] -0.026 | [11] 0.017 | [12] -0.019 | [13] -0.04 | [14] -0.003 | [15] -0.147 | [16] -0.021 | [17] -0.039 | [18] -0.07 | [19] 0.027 | [20] -0.035

NDUFA6 (UniProt P56556)
UniProt P56556, sequence (P56556 whole entry, looked up): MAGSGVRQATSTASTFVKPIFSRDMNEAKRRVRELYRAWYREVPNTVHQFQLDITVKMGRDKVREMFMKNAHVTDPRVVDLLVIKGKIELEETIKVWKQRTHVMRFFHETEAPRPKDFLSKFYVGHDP
inactive: [1] -0.069 | [2] -0.252 | [3] 0.098 | [4] 0.115 | [5] -0.086 | [6] -0.089 | [7] 0.081 | [8] 0.116 | [9] -0.022 | [10] -0.072 | [11] -0.037 | [12] 0.003 | [13] -0.122 | [14] 0.021 | [15] -0.039 | [16] -0.068 | [17] 0.006 | [18] 0.044 | [19] 0.034 | [20] -0.039
